# Inconclusive results are not listed. Calls of active or inactive are those of the source. Unless noted, the call rests on the fitted dose curve; in most records, active means well fitted curve in either direction with a large enough effect (not every such curve was filed as active); inconclusive means small, poorly fitted or top-dose-only effect, or another doubt; inactive means flat fitted curve, though single readings scatter.
# How the values were obtained:
# [1] = biological target: Lysosomal acid glucosylceramidase (Homo sapiens) (UniProt P04062); test: Glucocerebrosidase-p2 (AID 348; in the data active means potency below about 10 µM; further: potency means the concentration at half of the fitted maximal effect); details: purified GBA, blue fluorogenic substrate, 40 min
# Method in brief: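 Compounds titrated from 0.6 nM upwards against 0.2 nM enzyme in pH 5.9 citric acid/KH2PO4, taurocholate, tween-20; blue fluorogenic substrate 80 uM, 40 min room temperature, stopped and read Ex 365/Em 440 for AC50.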
# [2] = AP1 Signaling Pathway (AID 357); details: ME-180 AP-1-bla reporter, EGF-induced, beta-lactamase ratio, 5 h; at 7.69 µM (top of the series) unless noted;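 further: ME-180 reporter cells stimulated with EGF at its EC50 level; on the % scale 0 is the no-effect control and ±100 the full control effect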
# Method in brief: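 In this screen, ME-180 cells in Opti-MEM with 0.5% dialyzed FBS received EC50 EGF and compound titrations for 5 h. AP-1 reporter beta-lactamase was detected via CCF4 ratio, giving AC50 for positive and negative modulators.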
# [3] = biological target: Cytochrome P450 1A2 (Homo sapiens) (UniProt P05177); test: p450-cyp1a2 (AID 410; calls by dose curve; further: potency means the concentration at half of the fitted maximal effect;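 on activity change, negative = inhibition: -100% = full effect of reference inhibitor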); details: recombinant CYP1A2, luciferin-ME demethylation, luminescence; series mostly up to 57 µM
# Method in brief: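 Human CYP1A2 (20nM) demethylated Luciferin-ME at its Km (100uM) in 100mM KPO4. After 10 min compound preincubation, NADPH regeneration ran the reaction 60 min at room temperature. Luciferin was read by luminescence, normalized to 57 uM furafylline.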
# [4] = Stat Signaling Pathway (AID 446); details: ME-180 (cervical carcinoma) SIE beta-lactamase reporter, IL-6 stimulated, 5 h; at 7.69 µM (top of the series) unless noted;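 further: ME-180 cervical cancer cells given 40 pM IL-6 alongside compound; SIE-controlled beta-lactamase reporter measured as 460/530 nm FRET emission ratio; on the % scale 0 is the no-effect control and ±100 the full control effect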
# Method in brief: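 IL-6/STAT signaling read in ME-180 cells via an SIE beta-lactamase reporter. Stimulus was 40 pM IL-6 (its AC50) for 5 hrs, so both activation and inhibition register.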
# [5] = biological target: Glucocorticoid receptor (Homo sapiens) (UniProt P04150); test: GR-EFC Redistribution (AID 451; calls by dose curve; further: potency means the concentration at half of the fitted maximal effect); details: CHO-K1 GR-EFC translocation, beta-gal luminescence, 2 h
# Method in brief: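 CHO-K1 cells expressing nuclear EA and GR-ED fragments of b-gal; compounds titrated up to 46 uM final, 2 h at 37 C. GR nuclear translocation read as complemented b-gal luminescence after 1 h RT detection.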
# [6] = biological target: Mitogen-activated protein kinase 10 (Mus musculus) (UniProt Q61831); test: JNK3 AlphaScreen Assay (AID 530); details: JNK3 lysate, c-Jun phosphorylation; series mostly up to 57.1 µM;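 further: kinase came from lysate of stimulated human HepG2 cells; signal reports phosphorylation of biotinylated GST-cJun 1-79 at Ser73 with 10 µM ATP; on the % scale 0 is the no-effect control and ±100 the full control effect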
# Method in brief: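 qHTS format: compounds tested as titrations against IL-1beta/TNF-alpha-activated HepG2 lysate JNK3 with biotin-GST-cJun substrate and 10 uM ATP at room temperature. Loss of anti-phospho-cJun AlphaScreen signal indicates inhibition.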
# [7] = biological target: 3',5'-cyclic-AMP phosphodiesterase 4B (Homo sapiens) (UniProt Q07343); test: qHTS Assay for Inhibitors of PDE-IV (AID 607; active means well fitted activation curve with a large enough effect in the main read-out, with a control signal flat, not every such curve was filed as active; further: % of control where 0% means no effect); details: HEK293 ACTOne CNG channel cells, membrane potential fluorescence; series mostly up to 22.9 µM
# Method in brief: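 Live HEK293 cells with a modified cyclic nucleotide-gated (CNG) channel report intracellular cAMP via membrane-potential dye fluorescence (ex 535/em 590 nm). Endogenous PDE-IV was targeted. Compounds were tested at up to 22.9 uM final; RO 20-1724 100 uM served as control.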
# [8] = qHTS Assay for Lipid Storage Modulators (AID 1519; calls by dose curve); details: Drosophila S3 cells, BODIPY lipid droplet/cell ratio, laser cytometry, cells loaded with oleic acid; for activity change, negative = inhibition: at 57.5 µM (top of the series)
# Method in brief: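 Cells seeded at 5,000 per well were treated with compounds over a concentration series and loaded with oleic acid (400 uM, as added). Lipid droplet fluorescence (488 nm excitation, 500-530 nm channel) was read by laser-scanning cytometry and normalized to 20 uM Triacsin C.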
# [9] = NFAT Signaling Pathway (AID 444); details: Jurkat NFAT-bla M1, carbachol, beta-lactamase ratio, 5 h; at 7.69 µM (top of the series) unless noted;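 further: carbachol stimulus at about its EC50 of 1 µM final; on the % scale 0 is the no-effect control and ±100 the full control effect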
# Method in brief: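 Jurkat cells with NFAT-driven β-lactamase reporter and co-expressed M1 receptor, stimulated with carbachol (final 1 uM, ~EC50), compound titration, 5 h at 37 °C. CCF4 loaded 1 h at RT; 460/530 nm ratio gave %activity and AC50.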
# [10] = biological target: Glucocorticoid receptor (Homo sapiens) (UniProt P04150); test: GR-GFP Redistribution (AID 450;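 active means compounds whose dose series gives a full or clear partial fitted curve of increased nuclear translocation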; further: potency means the concentration at half of the fitted maximal effect); details: U2OS GR-GFP nuclear translocation, laser cytometry, 2 h
# [11] = biological target: Dual specificity protein kinase CLK4 (Homo sapiens) (UniProt Q9HAZ1); test: qHTS Assay for Inhibitors of CDC-like Kinase 4 (Kinase-Glo Assay) (AID 1770; active means well fitted curve in the direction sought with a large enough effect; an effect the other way counts as inactive or inconclusive; further: on the % scale 0 is the no-effect control and ±100 the full control effect; nearly all actives have a fitted effect of over 65% in size); details: recombinant Clk4, Kinase-Glo ATP depletion luminescence; series mostly up to 66.7 µM
# Method in brief: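 Recombinant human Clk4 (25 nM) phosphorylated RS repeat peptide (100 uM) with 1 uM ATP in Tris pH 7.5/MgCl2/EGTA/DTT/Triton buffer for 4.5 h at room temperature. Residual ATP was quantified by Kinase-Glo luciferase luminescence.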
# [12] = biological target: Dual specificity protein kinase CLK4 (Homo sapiens) (UniProt Q9HAZ1); test: qHTS Assay for Inhibitors of CDC-like Kinase 4 (ADP-Glo Assay) (AID 1771; active means well fitted curve in the direction sought with a large enough effect; an effect the other way counts as inactive or inconclusive; further: on the % scale 0 is the no-effect control and ±100 the full control effect; nearly all actives have a fitted effect of over 70% in size); details: recombinant CLK4, ADP-Glo luminescence; series mostly up to 80 µM
# Method in brief: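 Clk4 (25 nM) was incubated 1 hr at room temperature with 100 uM RS repeat peptide and 1 uM ATP in buffer with 2 mM MgCl2, 0.5 mM EGTA, 2.5 mM DTT. ADP formed was quantified by ADP-Glo luminescence.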
# [13] = biological target: Dual specificity protein kinase CLK4 (Homo sapiens) (UniProt Q9HAZ1); test: qHTS Assay for Inhibitors of CDC-like Kinase 4 (ADP-FP Assay) (AID 1795; active means well fitted curve in the direction sought with a large enough effect; an effect the other way counts as inactive or inconclusive; further: on the % scale 0 is the no-effect control and ±100 the full control effect; nearly all actives have a fitted effect of over 60% in size); details: Transcreener ADP fluorescence polarization; series mostly up to 50 µM
# Method in brief: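 Recombinant human Clk4 (6.25 nM) phosphorylated RS repeat peptide (100 uM) with 1 uM ATP in Tris pH 7.5/MgCl2/EGTA/DTT/Triton buffer for one hour. ADP was quantified by Transcreener competitive fluorescence polarization against an ADP calibration curve.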
# [14] = biological target: Ubiquitin carboxyl-terminal hydrolase 1 (Homo sapiens) (UniProt O94782); test: Inhibitors of USP1/UAF1: Pilot qHTS (AID 504865; active means well fitted curve in the direction sought with a large enough effect; an effect the other way counts as inactive or inconclusive;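 further: rhodamine fluorescence freed from ubiquitin-rhodamine substrate followed over time; top concentration of the series differs between compounds; on the % scale 0 is the no-effect control and ±100 the full control effect; nearly all actives have a fitted effect of over 35% in size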); details: purified USP1/UAF1, Ub-rhodamine cleavage fluorescence; series mostly up to 54.9 µM
# Method in brief: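 USP1/UAF1 complex (1nM) preincubated with compound 15 min at room temperature, then Ub-Rho substrate (150nM final) added. Fluorescence read kinetically at 480/540 nm, 6 reads every 60 seconds. Buffer: 50mM HEPES pH 7.8, 0.5mM EDTA, 0.1 mg/ml BSA, 1mM TCEP, 0.01% Tween-20.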
# [15] = biological target: Ubiquitin carboxyl-terminal hydrolase 2 (Homo sapiens) (UniProt O75604); test: qHTS for Inhibitors of Ubiquitin-specific Protease USP2a Using CHOP2 as the Reporter: K484 Substrate (AID 652173; active means well fitted curve in the direction sought with a large enough effect; an effect the other way counts as inactive or inconclusive;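 further: cleavage of internally quenched K48 di-ubiquitin substrate measured as rising fluorescence over time; potency means the concentration at half of the fitted maximal effect; nearly all actives have a fitted effect of over 70% in size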); details: USP2 cleavage of DiUb K48 IQF substrate, fluorescence; series mostly up to 57.5 µM
# Method in brief: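 USP2 (dispensed at 5 nM) was pinned with compounds, then DiUb K48 internally quenched fluorescent substrate (dispensed at 100 nM) was added. The buffer was 20 mM Tris pH 8, 2 mM beta-mercaptoethanol and 0.05% CHAPS. Cleavage was read kinetically as rising fluorescence, Ex 525/Em 598.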
# [16] = biological target: Cytochrome P450 3A4 (Homo sapiens) (UniProt P08684); test: qHTS Assay for Inhibitors and Substrates of Cytochrome P450 3A4 (AID 884; active means well fitted curve in the direction sought with a large enough effect; an effect the other way counts as inactive or inconclusive; further: potency means the concentration at half of the fitted maximal effect; nearly all actives have a fitted effect of over 50% in size); details: recombinant CYP3A4, Luciferin-PPXE luminescence; series mostly up to 57.1 µM
# Method in brief: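 20 nM human CYP3A4 with 25 uM Luciferin-PPXE (at KM) in 200 mM KPO4, preincubated 10 min with compound; NADPH regeneration started a 60 min RT reaction. Luciferin detected by luminescence, normalized to 57 uM ketoconazole as full inhibition.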
# [17] = biological target: Cytochrome P450 3A4 (Homo sapiens) (UniProt P08684); test: qHTS Assay for Activators of Cytochrome P450 3A4 (AID 885; active means well fitted curve in the direction sought with a large enough effect; an effect the other way counts as inactive or inconclusive; further: nearly all actives have a fitted effect of over 65% in size); details: recombinant CYP3A4, Luciferin-PPXE luminescence, 60 min; series mostly up to 57.1 µM
# Method in brief: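 Quantitative HTS format: compounds preincubated with 20nM human CYP3A4 and Luciferin-PPXE substrate at KM, reaction started by NADPH regeneration, stopped after 60 min, luciferase luminescence read 20 min later.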
# [18] = Confirmation and Secondary Assay for Modulators of Hemoglobin Beta Chain Splicing at IVS2 654 locus (AID 910; active means well fitted curve in the direction sought with a large enough effect; an effect the other way counts as inactive or inconclusive;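 further: HeLa cells stably carrying EGFP split by mutant beta-globin IVS2-654 intron; % of control where 0% means no effect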); details: HeLa EGFP-654 splicing reporter, GFP fluorescence, 48 h; series mostly up to 38.3 µM
# Method in brief: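 HeLa cells stably expressing EGFP interrupted by β-globin IVS2-654 intron, seeded overnight in Opti-MEM/2% FCS, then treated 2 days at 37 °C. Restored splicing read as total peak GFP intensity per well by laser scanning cytometry (488 nm excitation, 500–520 nm emission); 500 nM antisense PNA as control.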
# [19] = Confirmation and Secondary Assay for Modulators of Hemoglobin Beta Chain Splicing at IVS2 705 locus (AID 930; active means well fitted curve in the direction sought with a large enough effect; an effect the other way counts as inactive or inconclusive;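 further: HeLa cells stably expressing the EGFP-705 splicing reporter; GFP fluorescence per well restored by corrected splicing of the IVS2-705 intron in EGFP; % of control where 0% means no effect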); details: HeLa EGFP-705 splicing reporter, GFP fluorescence, 48 h; series mostly up to 38.3 µM
# Method in brief: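 Secondary splice-site specificity test uses HeLa expressing CMV-driven EGFP interrupted by IVS2-705; cells were treated 2 days at 37C with 500 nM antisense PNA as positive control.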
# [20] = measured here: cell count channel max response
# [21] = measured here: lipid channel max response
# Chain of Lysosomal acid glucosylceramidase (Homo sapiens) (P04062 whole entry, looked up): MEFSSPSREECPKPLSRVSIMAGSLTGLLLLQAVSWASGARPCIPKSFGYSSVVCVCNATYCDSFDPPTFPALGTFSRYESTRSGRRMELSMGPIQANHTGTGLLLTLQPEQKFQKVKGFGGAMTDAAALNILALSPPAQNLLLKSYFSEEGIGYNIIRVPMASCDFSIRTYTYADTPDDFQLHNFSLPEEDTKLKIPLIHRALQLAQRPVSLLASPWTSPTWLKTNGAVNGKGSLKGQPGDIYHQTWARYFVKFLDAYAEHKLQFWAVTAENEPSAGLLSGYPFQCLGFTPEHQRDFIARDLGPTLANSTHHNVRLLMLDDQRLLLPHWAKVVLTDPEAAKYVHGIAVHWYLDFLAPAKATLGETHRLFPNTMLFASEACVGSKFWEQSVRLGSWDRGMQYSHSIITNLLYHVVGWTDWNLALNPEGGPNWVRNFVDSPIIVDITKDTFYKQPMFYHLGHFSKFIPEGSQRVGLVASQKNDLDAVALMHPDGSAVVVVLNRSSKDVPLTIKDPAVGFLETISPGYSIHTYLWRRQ
# Chain of Glucocorticoid receptor (Homo sapiens) (P04150 whole entry, looked up, the tested form may be a part): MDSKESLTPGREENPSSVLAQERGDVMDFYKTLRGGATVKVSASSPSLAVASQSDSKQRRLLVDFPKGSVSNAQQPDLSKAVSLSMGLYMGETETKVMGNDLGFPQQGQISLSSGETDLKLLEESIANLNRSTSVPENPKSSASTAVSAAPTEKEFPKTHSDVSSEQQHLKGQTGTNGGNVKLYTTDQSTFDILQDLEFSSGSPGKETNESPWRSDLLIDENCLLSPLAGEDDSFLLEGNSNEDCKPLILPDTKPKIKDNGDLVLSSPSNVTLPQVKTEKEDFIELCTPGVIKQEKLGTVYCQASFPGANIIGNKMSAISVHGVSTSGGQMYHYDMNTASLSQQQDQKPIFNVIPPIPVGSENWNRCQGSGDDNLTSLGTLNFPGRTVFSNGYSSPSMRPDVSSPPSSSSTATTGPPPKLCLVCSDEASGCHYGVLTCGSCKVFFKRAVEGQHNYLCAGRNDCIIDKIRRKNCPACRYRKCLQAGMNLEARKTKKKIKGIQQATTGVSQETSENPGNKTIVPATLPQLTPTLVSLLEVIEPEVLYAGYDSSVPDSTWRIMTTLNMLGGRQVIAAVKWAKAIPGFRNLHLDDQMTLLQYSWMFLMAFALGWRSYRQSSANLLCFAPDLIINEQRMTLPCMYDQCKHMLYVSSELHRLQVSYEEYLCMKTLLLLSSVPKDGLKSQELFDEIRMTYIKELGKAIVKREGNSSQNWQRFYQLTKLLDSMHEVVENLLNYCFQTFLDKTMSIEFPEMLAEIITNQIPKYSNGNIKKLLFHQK
# Chain of Ubiquitin carboxyl-terminal hydrolase 1 (Homo sapiens) (O94782 whole entry, looked up): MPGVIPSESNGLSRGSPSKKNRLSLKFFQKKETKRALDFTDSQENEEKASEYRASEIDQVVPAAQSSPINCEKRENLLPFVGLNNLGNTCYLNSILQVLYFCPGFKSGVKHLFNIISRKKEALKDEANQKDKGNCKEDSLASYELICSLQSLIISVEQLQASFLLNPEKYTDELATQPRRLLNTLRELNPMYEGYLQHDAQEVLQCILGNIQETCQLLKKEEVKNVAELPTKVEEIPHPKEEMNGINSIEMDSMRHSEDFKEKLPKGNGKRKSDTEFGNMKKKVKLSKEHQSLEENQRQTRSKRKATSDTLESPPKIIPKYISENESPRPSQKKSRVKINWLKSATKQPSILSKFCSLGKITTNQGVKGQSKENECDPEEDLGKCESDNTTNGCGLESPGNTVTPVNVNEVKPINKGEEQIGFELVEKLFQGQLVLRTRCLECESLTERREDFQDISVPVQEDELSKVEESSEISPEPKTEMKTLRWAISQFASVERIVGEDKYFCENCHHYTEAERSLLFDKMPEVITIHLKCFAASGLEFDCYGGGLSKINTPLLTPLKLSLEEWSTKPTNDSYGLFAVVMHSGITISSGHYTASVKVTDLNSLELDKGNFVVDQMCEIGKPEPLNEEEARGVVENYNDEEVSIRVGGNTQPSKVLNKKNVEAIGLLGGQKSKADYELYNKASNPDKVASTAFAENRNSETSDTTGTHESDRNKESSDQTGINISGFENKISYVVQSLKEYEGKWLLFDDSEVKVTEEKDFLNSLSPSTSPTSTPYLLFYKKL
# Chain of Dual specificity protein kinase CLK4 (Homo sapiens) (Q9HAZ1 whole entry, looked up): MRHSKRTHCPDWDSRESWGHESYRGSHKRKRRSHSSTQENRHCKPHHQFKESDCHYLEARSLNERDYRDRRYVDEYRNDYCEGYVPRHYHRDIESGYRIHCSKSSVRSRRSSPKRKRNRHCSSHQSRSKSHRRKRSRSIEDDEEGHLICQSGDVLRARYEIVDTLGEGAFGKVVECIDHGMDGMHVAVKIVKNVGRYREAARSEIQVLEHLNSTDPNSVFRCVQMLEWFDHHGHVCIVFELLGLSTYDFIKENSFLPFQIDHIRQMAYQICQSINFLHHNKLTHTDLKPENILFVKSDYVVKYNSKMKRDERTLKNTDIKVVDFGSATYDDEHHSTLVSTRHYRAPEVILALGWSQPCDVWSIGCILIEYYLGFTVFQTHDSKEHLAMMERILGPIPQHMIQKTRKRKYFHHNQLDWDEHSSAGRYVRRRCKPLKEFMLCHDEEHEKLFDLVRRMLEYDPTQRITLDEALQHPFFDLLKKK
# Chain of Cytochrome P450 1A2 (Homo sapiens) (P05177 whole entry, looked up): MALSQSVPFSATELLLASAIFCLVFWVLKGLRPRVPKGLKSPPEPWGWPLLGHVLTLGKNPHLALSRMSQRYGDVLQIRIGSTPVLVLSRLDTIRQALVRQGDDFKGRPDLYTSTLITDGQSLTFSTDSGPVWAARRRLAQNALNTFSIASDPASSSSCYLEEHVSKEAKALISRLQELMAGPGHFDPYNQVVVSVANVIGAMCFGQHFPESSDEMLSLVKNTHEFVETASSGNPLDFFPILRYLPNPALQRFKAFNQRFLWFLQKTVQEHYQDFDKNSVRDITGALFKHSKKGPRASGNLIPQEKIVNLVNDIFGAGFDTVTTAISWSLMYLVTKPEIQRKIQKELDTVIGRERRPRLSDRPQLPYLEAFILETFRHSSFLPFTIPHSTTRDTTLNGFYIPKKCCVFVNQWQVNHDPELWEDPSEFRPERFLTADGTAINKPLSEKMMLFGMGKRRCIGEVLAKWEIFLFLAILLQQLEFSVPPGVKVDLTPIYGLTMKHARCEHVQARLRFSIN
# Chain of 3',5'-cyclic-AMP phosphodiesterase 4B (Homo sapiens) (Q07343 whole entry, looked up): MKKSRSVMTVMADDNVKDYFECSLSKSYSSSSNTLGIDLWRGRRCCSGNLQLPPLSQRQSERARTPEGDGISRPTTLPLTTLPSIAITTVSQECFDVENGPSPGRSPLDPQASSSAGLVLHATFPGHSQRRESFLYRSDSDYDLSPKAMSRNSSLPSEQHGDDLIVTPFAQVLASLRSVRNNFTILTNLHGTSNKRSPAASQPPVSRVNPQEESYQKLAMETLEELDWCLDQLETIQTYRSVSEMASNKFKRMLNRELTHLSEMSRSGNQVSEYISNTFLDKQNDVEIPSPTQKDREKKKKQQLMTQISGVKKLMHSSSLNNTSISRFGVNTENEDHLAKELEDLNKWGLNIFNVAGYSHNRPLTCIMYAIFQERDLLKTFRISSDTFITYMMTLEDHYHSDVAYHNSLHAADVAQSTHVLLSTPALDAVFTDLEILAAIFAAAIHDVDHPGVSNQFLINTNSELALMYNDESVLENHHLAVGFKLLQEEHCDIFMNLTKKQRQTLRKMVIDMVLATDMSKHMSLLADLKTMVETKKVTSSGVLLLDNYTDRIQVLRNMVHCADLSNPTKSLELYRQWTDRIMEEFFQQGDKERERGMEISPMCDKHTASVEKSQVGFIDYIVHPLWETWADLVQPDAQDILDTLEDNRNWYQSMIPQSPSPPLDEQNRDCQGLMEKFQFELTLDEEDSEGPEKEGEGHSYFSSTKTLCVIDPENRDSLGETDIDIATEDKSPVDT
# Chain of Cytochrome P450 3A4 (Homo sapiens) (P08684 whole entry, looked up): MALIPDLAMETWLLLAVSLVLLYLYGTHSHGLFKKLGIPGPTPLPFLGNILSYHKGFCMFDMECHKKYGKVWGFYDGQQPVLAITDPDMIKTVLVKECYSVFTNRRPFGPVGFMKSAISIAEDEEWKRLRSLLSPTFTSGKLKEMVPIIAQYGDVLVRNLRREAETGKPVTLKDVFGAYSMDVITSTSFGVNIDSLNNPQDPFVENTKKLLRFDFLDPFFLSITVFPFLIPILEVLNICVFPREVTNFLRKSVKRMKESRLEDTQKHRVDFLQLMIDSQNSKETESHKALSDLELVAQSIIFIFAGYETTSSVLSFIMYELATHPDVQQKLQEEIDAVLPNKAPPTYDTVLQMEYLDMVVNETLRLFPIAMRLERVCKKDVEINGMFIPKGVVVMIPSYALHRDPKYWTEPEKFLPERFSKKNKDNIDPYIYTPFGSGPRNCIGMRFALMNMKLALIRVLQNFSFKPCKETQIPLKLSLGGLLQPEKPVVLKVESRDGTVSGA
# Chain of Ubiquitin carboxyl-terminal hydrolase 2 (Homo sapiens) (O75604 whole entry, looked up): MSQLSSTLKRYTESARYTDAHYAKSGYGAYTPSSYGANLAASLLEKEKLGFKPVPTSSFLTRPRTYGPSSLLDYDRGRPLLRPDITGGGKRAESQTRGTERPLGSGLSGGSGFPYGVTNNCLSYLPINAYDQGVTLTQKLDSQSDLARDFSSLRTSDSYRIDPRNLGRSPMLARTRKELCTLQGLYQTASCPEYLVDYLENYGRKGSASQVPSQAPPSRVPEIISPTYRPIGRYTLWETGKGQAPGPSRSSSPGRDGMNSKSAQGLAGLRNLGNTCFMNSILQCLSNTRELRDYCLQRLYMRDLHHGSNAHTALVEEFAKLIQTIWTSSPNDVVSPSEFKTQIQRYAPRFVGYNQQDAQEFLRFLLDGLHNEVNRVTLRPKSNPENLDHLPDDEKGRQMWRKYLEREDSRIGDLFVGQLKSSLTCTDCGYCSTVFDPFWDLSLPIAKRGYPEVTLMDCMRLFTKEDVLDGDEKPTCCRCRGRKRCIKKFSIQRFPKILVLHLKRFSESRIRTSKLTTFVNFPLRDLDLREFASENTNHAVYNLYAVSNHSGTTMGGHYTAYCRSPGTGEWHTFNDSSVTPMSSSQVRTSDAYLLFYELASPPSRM
smiles,measurement,setting,value
COc1ccc(NC(=O)N2CC3(CCN(C(=O)c4c(C)noc4C)CC3)C2)cc1,Potency,[1],> 11.4 µM (inactive)
same,"activity change, negative = inhibition",[2],4.05% (inactive)
same,Potency,[3],inactive
same,"activity, negative = inhibition",[4],-8.69% (inactive)
same,Potency,[5],> 46 µM (inactive)
same,outcome,[6],inactive
same,Potency,[7],inactive
same,"activity change, negative = inhibition",[8],4.67% (inactive)
same,max response,[8]; [20],5.82%
same,max response,[8]; [21],14.2%
COc1ccc(NC(=O)N2CC3(CCN(C(=O)c4ccco4)CC3)C2)cc1,Potency,[1],> 11.4 µM (inactive)
same,"activity change, negative = inhibition",[2],-4.09% (inactive)
same,Potency,[3],inactive
same,"activity change, negative = inhibition",[9],3.69% (inactive)
same,"activity, negative = inhibition",[4],-3.56% (inactive)
same,Potency,[5],> 46 µM (inactive)
same,outcome,[6],inactive
same,Potency,[7],inactive
same,"activity change, negative = inhibition",[8],5.26% (inactive)
same,max response,[8]; [20],0.813%
same,max response,[8]; [21],8.8%
COCCn1c(=O)c(-c2ccc(Cl)cc2)nc2cnc(Oc3cccc(Cl)c3)nc21,Potency,[1],> 11.4 µM (inactive)
same,"activity change, negative = inhibition",[2],13.2% (inactive)
same,"activity change, negative = inhibition",[9],-0.0987% (inactive)
same,"activity, negative = inhibition",[4],-8.1% (inactive)
same,Potency,[10],> 9.22 µM (inactive)
same,Potency,[5],> 46 µM (inactive)
same,outcome,[6],inactive
same,Potency,[7],inactive
same,"activity change, negative = inhibition",[8],4.42% (inactive)
same,max response,[8]; [20],19.3%
same,max response,[8]; [21],25.5%
same,Potency,[11],inactive
same,Potency,[12],inactive
same,Potency,[13],inactive
Cc1nc2cnc(N(C)C)nc2n(CCC#N)c1=O,Potency,[1],> 11.4 µM (inactive)
same,"activity change, negative = inhibition",[2],-8.9% (inactive)
same,Potency,[3],10 µM (active)
same,"activity change, negative = inhibition",[9],-13.7% (inactive)
same,"activity, negative = inhibition",[4],-1.16% (inactive)
same,Potency,[10],> 9.22 µM (inactive)
same,Potency,[5],> 46 µM (inactive)
same,outcome,[6],inactive
same,Potency,[7],inactive
same,"activity change, negative = inhibition",[8],2.74% (inactive)
same,max response,[8]; [20],4.56%
same,max response,[8]; [21],5.95%
same,Potency,[11],inactive
same,Potency,[12],inactive
same,Potency,[13],inactive
same,Potency,[14],inactive
O=C(c1ccncc1)N1CCC2(CC1)CCN(c1ccccc1)CC2,Potency,[1],> 11.4 µM (inactive)
same,"activity change, negative = inhibition",[2],-1.33% (inactive)
same,Potency,[3],inactive
same,"activity change, negative = inhibition",[9],12.8% (inactive)
same,"activity, negative = inhibition",[4],-1.17% (inactive)
same,Potency,[5],> 46 µM (inactive)
same,outcome,[6],inactive
same,Potency,[7],inactive
same,"activity change, negative = inhibition",[8],2.16% (inactive)
same,max response,[8]; [20],0.126%
same,max response,[8]; [21],6.62%
Cc1ccc(-c2cc(C(=O)Nc3ccc(-n4cccn4)cc3)c3ccccc3n2)cc1C,Potency,[15],8.63 µM (active)
COc1cccc(Cn2c(=O)c(-c3ccc(F)cc3)nc3cnc(N(C)C)nc32)c1,"activity change, negative = inhibition",[2],12% (inactive)
same,"activity change, negative = inhibition",[9],9.76% (inactive)
same,"activity, negative = inhibition",[4],-3.48% (inactive)
same,Potency,[10],> 9.22 µM (inactive)
same,Potency,[5],> 46 µM (inactive)
same,outcome,[6],inactive
same,Potency,[7],inactive
same,"activity change, negative = inhibition",[8],7.91% (inactive)
same,max response,[8]; [20],20.9%
same,max response,[8]; [21],28.6%
same,Potency,[11],inactive
same,Potency,[12],inactive
same,Potency,[13],inactive
same,Potency,[14],inactive
COc1ccccc1-c1nccc(-n2ccnc2)n1,Potency,[1],> 11.4 µM (inactive)
same,"activity change, negative = inhibition",[2],10.1% (inactive)
same,Potency,[3],0.158 µM (active)
same,"activity change, negative = inhibition",[9],-2.21% (inactive)
same,"activity, negative = inhibition",[4],11.9% (inactive)
same,Potency,[10],> 46 µM (inactive)
same,Potency,[5],> 46 µM (inactive)
same,outcome,[6],inactive
same,Potency,[7],inactive
same,Potency,[16],1.58 µM (active)
same,Potency,[17],inactive
same,outcome,[18],inactive
same,outcome,[19],inactive
same,"activity change, negative = inhibition",[8],10.5% (inactive)
same,max response,[8]; [20],15.1%
same,max response,[8]; [21],27.4%
same,Potency,[14],inactive
